Results filed as inconclusive are left out. Unmarked numbers belong to inactive results. Active and inactive are the calls of the source. The call rests on the fitted dose curve; in most records, active means well fitted activation curve with a large enough effect; inconclusive means small, poorly fitted or top-dose-only effect; inactive means no such curve, though single readings can be large or run the other way.

Results on 39 compounds are retold here after PubChem BioAssay AID720526 (National Center for Advancing Translational Sciences (NCATS), 2013).
Potency means the concentration at half of the fitted maximal effect.

A short description of this assay: qHTS Assay for NPC1 Promoter Activators: Hit Validation Using Renila Luciferase Read-Out for NPC1. On activity change, positive = activation: % of control where 0% means no effect. Conditions: Huh7 NPC1 promoter-luciferase reporter, luminescence, 24 h; series mostly up to 76.9 µM; activity change, positive = activation: at the top concentration. The gist of the method:
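Huh7 cells stably carrying NPC promoter-luciferase reporter, exposed to compound for 24 h at 37 deg C. Luminescence read 10 min after adding luciferase detection reagent at room temperature.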
A general note: In qHTS, concentration-response curves come from the screen itself.
Regarding `COc1ccc(/C=C\C(=O)c2c(O)ccc3c(C)cc(=O)oc23)cc1OC`, the “activity change, positive = activation” value was -52.3%.

For the compound `Cc1ccc(NC(=O)COC(=O)C2C3CC4OC(=O)C2C4C3)cc1Cl` (centres undefined), the “activity change, positive = activation” value was -9.24%.

In the case of `CCOC(=O)c1csc(COc2ccc(OC)cc2)n1`, the “activity change, positive = activation” value was -7.41%.

Consider `S=C1NCN(CCc2ccccc2)CN1Cc1ccccc1`, for which the “activity change, positive = activation” value was 11.3%.

In the case of `O=C(NNC(=O)C1COc2ccccc2O1)c1ccccc1O` (centres undefined), the “activity change, positive = activation” value was -71%.

For `Cc1csc(NC(=O)CSc2nnc(-c3ccncc3)o2)n1`, the “activity change, positive = activation” value is -30.8%.

In the case of `COC(=O)c1ccccc1S(=O)(=O)NNC(=O)Nc1ccccc1`, the “activity change, positive = activation” value was -8.36%.

As for `O=C(CCc1cccc(Cl)c1)NC1CCCN(Cc2ccccc2F)C1` (centres undefined), the “activity change, positive = activation” value was 8.73%.

On to `Cc1nnc2n(c1=O)N=C(c1ccc(Cl)cc1)CS2`, for which the “activity change, positive = activation” value was 11.5%.

Regarding `Brc1ccccc1-c1nnc(CSc2nnc3sc4ccccc4n23)o1`, the “activity change, positive = activation” value is 3.11%.

As to `CNC(=O)Cn1nc(C)c2ccccc2c1=O`, the “activity change, positive = activation” value is -12.4%.

On to `CCCCn1c(Nc2ccc(OC)cc2)nc2ccccc21`, for which the “activity change, positive = activation” value was -4.57%.

Consider `CCOCC(=O)Nc1c(C(=O)Nc2ccc3c(c2)OCCO3)oc2ccccc12`, for which the “activity change, positive = activation” value was -45.9%.

Regarding `CCC(=O)Nc1cc(-c2cc3ccccc3oc2=O)ccc1OC`, the “activity change, positive = activation” value is 5.23%.

In the case of `C=CCc1ccc(OCCOCCNCCOC)c(OC)c1`, the “activity change, positive = activation” value was -23.8%.

With `CCOC(=O)CSc1nc2cc3c(cc2cc1C#N)OCO3`, the “activity change, positive = activation” value is 15.2%.

`O=C(CSc1nnc(Cc2cc(=O)[nH]c(=O)[nH]2)n1-c1ccc(Cl)cc1)NC1CCCC1`: the “activity change, positive = activation” value is -6.19%.

`O=C(CN1C(=O)COc2ccc(Cl)cc21)NCC1CCCO1` (centres undefined): the “activity change, positive = activation” value is 2.71%.

Turning to `O=C(CCNC(=O)c1ccc(Br)o1)NCc1ccc(Cl)cc1`, the “activity change, positive = activation” value was 2.26%.

On to `Cc1c(C(O)CN2CCN(Cc3ccc4c(c3)OCO4)CC2)c2ccccc2n1C` (centres undefined), for which the “activity change, positive = activation” value was 13.3%.

As for `Cc1ccc2nc(NC(=O)CCn3cccc3)sc2c1`, the “activity change, positive = activation” value is 16.6%.

With `Cc1nc(-c2ccccn2)sc1C(=O)Nc1ccc(F)cc1F`, the “activity change, positive = activation” value is -4.57%.

`CC(C)C(NC(=O)c1ccc([N+](=O)[O-])cc1Cl)C(=O)N1CCCC1` (centres undefined): the “activity change, positive = activation” value was -2.08%.

On to `NC(=O)C(=O)NN=C1C2CC3CC(C2)CC1C3`, for which the “activity change, positive = activation” value was -9.92%.

On to `O=C(C[N+]1(CC#Cc2ccccc2)CCCCC1)c1ccccc1`, for which the “activity change, positive = activation” value was 6.02%.

For `O=C(CSc1nnc(-c2ccccn2)o1)Nc1ccccc1Cl`, the “activity change, positive = activation” value is -7.37%.

As to `CCC1CCCCN1CCCNC(=O)c1ccc2nc(N3CCCCC3)sc2c1` (centres undefined), the “activity change, positive = activation” value was -32.3%.

As to `Cc1ccc(S(=O)(=O)/N=C2\C=C(Nc3cccc(C(=O)O)c3)C(=O)c3ccccc32)cc1`, the “activity change, positive = activation” value was -88%.

As to `CN(C)C(=O)[C@H]1C[C@H]1[C@@H](O)[C@H](CO)NC(=O)[C@H](COCc1ccccc1)NC(=O)OC(C)(C)C`, the “activity change, positive = activation” value was -35.3%.

On to `CC(Sc1ncnc2c1cnn2-c1ccccc1)C(=O)Nc1ccc(N2CCOCC2)cc1` (centres undefined), for which the “activity change, positive = activation” value was -18%.

As to `Cc1nc2sc(C(=O)OC(C)C)c(N)c2c(C)c1C`, the “activity change, positive = activation” value was 0.223%.

As to `Cc1ccccc1NC(=O)CSc1ccc(-c2cccnc2)nn1`, the “activity change, positive = activation” value was 8.75%.

Turning to `COc1cccc(C2Nc3ccccc3NC3=C2C(=O)CC(C)(C)C3)c1` (centres undefined), the “activity change, positive = activation” value was -5.16%.

As for `O=C(CCCOc1ccc(Cl)cc1)N1CCCCC1`, the “activity change, positive = activation” value is -10.6%.

`N#C/C(=N\Nc1ccc(Cl)cc1)C(=N)N1CCCCC1`: the “activity change, positive = activation” value was -69.1%.

`O=C(CSc1nccn1Cc1ccco1)Nc1ccccc1F`: the Potency is 36.8 µM (active).

As to `Cc1ccc(C#N)c(SCC(=O)Nc2nccs2)n1`, the “activity change, positive = activation” value is -7.61%.

Regarding `CCCCCCC(=O)Nc1ccc(C(=O)N/N=C/c2cccnc2)cc1`, the “activity change, positive = activation” value is -21.7%.

Consider `O=C(NCCc1ccccc1)c1cc2ncc(Br)cn2n1`, for which the “activity change, positive = activation” value was -3.26%.
